Experiments:
Assay in all cases: PBM binding z-score (relative to random genomic background probes); higher = stronger binding; sequences stand for … in GC…GCGATTGACAGCGTAGAATGAAGG
[1] = system: FXR:RXRa (NR concentration 270 nM, RXRa partner concentration 90 nM)
Method in brief: (§1)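 Binding buffer was PBS pH 7.4 with 2% milk, 0.02% Triton X-100, 1 mM DTT, 0.2 mg/mL BSA and 0.4 mg/ml salmon testes DNA. In it, ligand-free nuclear receptor dimers were incubated 1 h on custom Agilent 4×180K protein-binding microarrays carrying double-stranded probes. Antibodies against each partner (one per run) detected binding, and z-scores were calculated against random background probes after regression normalization of scanned fluorescence.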

[2] = system: LXRa:RXRa (NR concentration 270 nM, RXRa partner concentration 90 nM)
Method in brief: as §1

[3] = system: LXRa homodimer (NR concentration 270 nM)
Method in brief: as §1

[4] = system: LXRb:RXRa (NR concentration 270 nM, RXRa partner concentration 90 nM)
Method in brief: as §1

[5] = system: LXRb homodimer (NR concentration 270 nM)
Method in brief: as §1

[6] = system: PPARa:RXRa (NR concentration 270 nM, RXRa partner concentration 90 nM)
Method in brief: as §1

[7] = system: PPARg:RXRa (NR concentration 180 nM, RXRa partner concentration 90 nM)
Method in brief: as §1

[8] = system: PPARg:RXRa 270nM:90nM, anti-RXR (NR concentration 270 nM, RXRa partner concentration 90 nM)
Method in brief: as §1

[9] = system: PPARg:RXRa 30nM:10nM, anti-RXR (NR concentration 30 nM, RXRa partner concentration 10 nM)
Method in brief: as §1

[10] = system: PPARg:RXRa 90nM:30nM, anti-RXR (NR concentration 90 nM, RXRa partner concentration 30 nM)
Method in brief: as §1

[11] = system: PPARg:RXRa DBDmut IVT, anti-RXR (DBD mutation: RXRa K156A/R161A, NR concentration 270 nM, RXRa partner concentration 90 nM)
Method in brief: as §1

[12] = system: PPARg:RXRa IVT, anti-PPARg (NR concentration 270 nM, RXRa partner concentration 90 nM)
Method in brief: as §1

[13] = system: PPARg DBDmut:RXRa IVT, anti-PPARg (DBD mutation: PPARg1 K132A/R137A, NR concentration 270 nM, RXRa partner concentration 90 nM)
Method in brief: as §1

[14] = system: PPARg DBDmut IVT, anti-PPARg (DBD mutation: PPARg1 K132A/R137A, NR concentration 270 nM)
Method in brief: as §1

[15] = system: PPARg homodimer (NR concentration 180 nM)
Method in brief: as §1

[16] = system: PXR:RXRa (NR concentration 270 nM, RXRa partner concentration 90 nM)
Method in brief: as §1

[17] = system: PXR homodimer (NR concentration 270 nM)
Method in brief: as §1

[18] = system: RARa:RXR (NR concentration 270 nM, RXRa partner concentration 90 nM)
Method in brief: as §1

[19] = system: RARa homodimer (NR concentration 270 nM)
Method in brief: as §1

[20] = system: RARb:RXRa (NR concentration 270 nM, RXRa partner concentration 90 nM)
Method in brief: as §1

Sequence	PBM binding z-score [1]	PBM binding z-score [2]	PBM binding z-score [3]	PBM binding z-score [4]	PBM binding z-score [5]	PBM binding z-score [6]	PBM binding z-score [7]	PBM binding z-score [8]	PBM binding z-score [9]	PBM binding z-score [10]	PBM binding z-score [11]	PBM binding z-score [12]	PBM binding z-score [13]	PBM binding z-score [14]	PBM binding z-score [15]	PBM binding z-score [16]	PBM binding z-score [17]	PBM binding z-score [18]	PBM binding z-score [19]	PBM binding z-score [20]
TCATATAGGTAAACAGGTGAAAGTCCGTAAGTTA	0.771	1.07	0.337	0.884	0.0234	2.39	2.99	3.77	4.16	3.87	4.87	4.6	1.08	0.871	1.31	0.894	0.216	1.3	1.12	0.78
TCTTGTAGATCAGGCAGGTTAAGAAAGCCTGAGT	0.09	0.00615	-0.308	0.209	-0.455	0.43	-0.505	0.864	2.52	1.62	1.29	-0.151	0.127	-0.335	-0.356	0.175	-0.218	0.0754	0.0377	0.0689
AGTCAAAGTTCTGGACGAGGTAACGTAAAGCACG	-0.243	-0.501	-0.429	-0.322	-0.689	0.00286	0.557	0.0282	-0.285	0.00624	-0.983	0.272	0.288	0.0438	-0.146	-0.238	-0.479	0.0945	0.0553	0.168
AGAATGAGTTTATACGTAGATCAGGGAAGAAAGT	-0.0777	-0.0651	-0.37	-0.296	-0.286	-0.283	0.634	-0.311	0.114	-0.213	-0.616	0.0744	0.757	0.612	-0.608	0.81	1.21	-0.34	0.222	0.0922
TCGAGTAGGTGACCAATGGGGCATTCAGCTTTCT	-0.0525	-0.335	-0.709	-0.15	-1.02	0.875	0.524	1.12	1.01	0.794	4.22	3.6	-0.451	-1.19	-0.701	-0.233	-1.05	-0.0879	-1.72	0.567
TAGCCTAGGTCAGTGGGCCAGTATAGTACGCATC	0.672	0.503	-0.786	0.274	-0.999	2.11	2.47	2.57	0.337	1.47	2.3	3.72	-0.247	0.15	0.486	0.1	-0.662	0.533	-1.07	3.01
CGTCAAAGTTCAAGGTACCGTAACAGAAAGCAGC	6.16	5.65	3.11	3.48	0.91	4.61	4	4.81	1.82	3.9	0.47	1.61	0.0848	0.822	2.35	3.99	2.46	3.45	0.789	5.08
